The values below come from PubChem BioAssay (NCATS).

The target of assay [1] is Beta-2 adrenergic receptor (Homo sapiens) (UniProt P07550). As to the kind of experiment: qHTS validation assay of beta-arrestin-biased ligands of beta2-adrenergic receptor (AID 485366). Put shortly: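 Agonism was measured as beta-arrestin recruitment to recombinant beta2-AR, releasing tTA to drive luciferase. Cells were exposed for 18 hr at 37 degrees C to a series up to 46 microM. %Activity from corrected luminescence gave concentration-response curves.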

Assay [2] concerns the target ATP-dependent 6-phosphofructokinase (Trypanosoma brucei brucei) (UniProt O15648). As to the kind of experiment: qHTS Validation Assay to Find Inhibitors of T. brucei phosphofructokinase (AID 485368). Also: potency is read from the fitted curve at half-maximal effect. Put shortly:
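ADP-Glo luminescence, two-step: residual ATP depleted, then ADP converted to ATP for luciferase. Enzyme 1.25 nM, F6P 0.5 mM, ATP 0.1 mM, pH 8.0 TEA buffer, 45 min RT. Curves fitted and classed by quality and efficacy.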

The nature of assay [3]: Quantitative high throughput screen for delayed death inhibitors of the malarial parasite plastid, 96 hour incubation (AID 488745). Also: nearly all actives have a fitted effect of over 70% in size. Also: potency is read from the fitted curve at half-maximal effect. The procedure, abridged:
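Decreased firefly luciferase luminescence indicates inhibited growth of reporter-integrated P. falciparum after two generations (96 h, 37 C, 5% CO2). Infected erythrocytes at 0.1% parasitemia, 2% hematocrit, in Albumax-supplemented RPMI 1640.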

For assay [4], the target named is Thioredoxin reductase 1, cytoplasmic (Rattus norvegicus) (UniProt O89049). The assay is described as follows: qHTS Assay for Substrates of Mammalian Selenoprotein Thioredoxin Reductase 1 (TrxR1) (AID 488772).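 Also: series mostly up to about 57 µM; a drop in NADPH fluorescence below the no-compound background marks a TrxR1 substrate.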 The procedure, abridged:
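In this dual-purpose format, potential substrates are identified from the first fluorescence read after selenite addition, not from the 8-minute delta. Rat enzyme is preincubated with NADPH and then with compound at ~22 deg C.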

For assay [5] the target is unchanged. The assay is described as follows: qHTS Assay for Inhibitors of Mammalian Selenoprotein Thioredoxin Reductase 1 (TrxR1) (AID 488773).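 Also: drop in NADPH fluorescence over an 8 min run after selenite addition; series mostly up to about 57 µM; nearly all actives have a fitted effect of over 40% in size.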 The settings on record: Potency: inhibition. Put shortly:
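Inhibition is scored from the loss of NADPH fluorescence between first and last reads of an 8-min kinetic run. Selenite (400 uM) was the substrate, added after 15 min compound preincubation at room temperature.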

The target in assay [6] is M-phase phosphoprotein 8 (Homo sapiens) (UniProt Q99549). As to the kind of experiment: qHTS Validation Assay for Inhibitors for MPP8 Chromodomain Interactions with Methylated Histone Tails (AID 488949). Also: nearly all actives have a fitted effect of over 55% in size. Also: potency is read from the fitted curve at half-maximal effect. Put shortly: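 AlphaScreen proximity signal from streptavidin donor and Ni-chelate acceptor beads (10 ug/mL each) reported binding of MPP8 to trimethyl-K9 H3(1-18) peptide, both at 50 nM. The complex formed 30 min before a 30 min compound exposure at room temperature, in PBS pH 7.4.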

The target in assay [7] is Chromobox protein homolog 1 (Homo sapiens) (UniProt P83916). As to the kind of experiment: qHTS Validation Assay for Inhibitors of HP1-beta Chromodomain Interactions with Methylated Histone Tails (AID 488953). Also: nearly all actives have a fitted effect of over 50% in size. Also: potency is read from the fitted curve at half-maximal effect. Put shortly:
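AlphaScreen proximity signal from streptavidin donor and nickel chelate acceptor beads (final 10 ug/mL) after 30 min dark incubation. Compounds had 30 min at room temperature with preformed complex of 50 nM HP1-beta and 50 nM b-H3(1-18)K9me3 in PBS pH 7.4 with 0.01% Tween-20.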

Assay [8] has as its target Methanococcus maripaludis chaperonin (MmCpn) (UniProt Q6LX38). As to the kind of experiment: High-Throughput Screening for Modulators of Cytosolic Chaperonin Activity: MmCpn Primary Screen (AID 488978).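 Also: 50 nM MmCpn enzyme hydrolysing 30 µM ATP at 37 °C.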 Put shortly: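 ATPase activity of 50 nM MmCpn was assayed with 30 uM ATP, 10 minutes at 37C, after a 5 min compound preincubation at room temperature. ADP production was read as HTRF emission at 590 and 665 nm.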

Assay [9] can be described thus: Quantitative high throughput screen for delayed death inhibitors of the malarial parasite plastid, 48 hour incubation (AID 488752). Also: nearly all actives have a fitted effect of over 65% in size. The procedure, abridged: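 One-generation (48 h) growth assay: a decrease in luciferase signal from an integrated reporter in P. falciparum-infected red cells (0.1% parasitemia, 2% hematocrit) after compound exposure at 37 C indicates parasite inhibition.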

Assay [10] addresses Flap endonuclease 1 (Homo sapiens) (UniProt P39748). As to the kind of experiment: qHTS Validation Assay for the Inhibitors of Human Flap endonuclease 1 (FEN1) (AID 488816). Also: potency is read from the fitted curve at half-maximal effect. The procedure, abridged:
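Enzyme reagent 10 nM; cpds pinned; 15 min RT preinc.; substrate 50 nM final; reads t=0 and 15 min; no-enzyme buffer wells as neg. control; normalized data, 4-parameter Hill fit.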

Values joined by “and” are separate entries in the source; they are usually repeats but may differ in a detail not shown here. Equal entries are not always repeated. Inconclusive results are not listed. Some compounds were tested as several samples or in several runs, with calls that do not always agree. Active and inactive are the calls of the source. Calls follow the shape of the dose curve; as a rule, active = well fitted curve in the direction sought with a large enough effect; inconclusive = small, poorly fitted or top-dose-only effect, or another doubt; inactive = no such curve, though single readings can be large; an effect the other way counts as inactive or inconclusive.

Methanococcus maripaludis chaperonin (MmCpn), sequence (Q6LX38 1-543): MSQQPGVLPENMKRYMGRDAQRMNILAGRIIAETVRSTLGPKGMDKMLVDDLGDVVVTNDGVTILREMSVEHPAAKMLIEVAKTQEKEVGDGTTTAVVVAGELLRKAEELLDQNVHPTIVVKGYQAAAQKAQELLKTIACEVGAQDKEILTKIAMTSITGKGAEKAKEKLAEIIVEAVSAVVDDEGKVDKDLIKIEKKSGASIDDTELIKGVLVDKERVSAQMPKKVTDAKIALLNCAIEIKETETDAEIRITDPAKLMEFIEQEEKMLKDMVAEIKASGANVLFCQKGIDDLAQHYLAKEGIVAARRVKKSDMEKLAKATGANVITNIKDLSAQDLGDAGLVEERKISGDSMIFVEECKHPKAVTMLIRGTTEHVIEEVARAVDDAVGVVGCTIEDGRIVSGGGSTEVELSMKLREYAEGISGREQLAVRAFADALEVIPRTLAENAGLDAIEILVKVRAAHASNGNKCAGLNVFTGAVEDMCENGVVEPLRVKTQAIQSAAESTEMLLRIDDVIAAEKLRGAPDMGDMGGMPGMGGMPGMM
Beta-2 adrenergic receptor (Homo sapiens), sequence (P07550 whole entry, looked up): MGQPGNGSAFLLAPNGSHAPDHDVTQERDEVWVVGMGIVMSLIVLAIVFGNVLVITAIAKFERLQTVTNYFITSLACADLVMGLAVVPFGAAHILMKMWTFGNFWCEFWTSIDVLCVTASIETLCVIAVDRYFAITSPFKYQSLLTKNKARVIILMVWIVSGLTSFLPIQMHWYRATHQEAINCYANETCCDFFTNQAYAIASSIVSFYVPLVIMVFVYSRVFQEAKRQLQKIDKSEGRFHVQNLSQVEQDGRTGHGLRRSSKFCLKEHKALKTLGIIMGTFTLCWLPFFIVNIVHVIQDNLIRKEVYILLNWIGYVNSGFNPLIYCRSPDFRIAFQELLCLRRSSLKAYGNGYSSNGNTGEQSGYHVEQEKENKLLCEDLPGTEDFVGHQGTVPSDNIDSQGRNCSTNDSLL
M-phase phosphoprotein 8 (Homo sapiens), sequence (Q99549 whole entry, looked up): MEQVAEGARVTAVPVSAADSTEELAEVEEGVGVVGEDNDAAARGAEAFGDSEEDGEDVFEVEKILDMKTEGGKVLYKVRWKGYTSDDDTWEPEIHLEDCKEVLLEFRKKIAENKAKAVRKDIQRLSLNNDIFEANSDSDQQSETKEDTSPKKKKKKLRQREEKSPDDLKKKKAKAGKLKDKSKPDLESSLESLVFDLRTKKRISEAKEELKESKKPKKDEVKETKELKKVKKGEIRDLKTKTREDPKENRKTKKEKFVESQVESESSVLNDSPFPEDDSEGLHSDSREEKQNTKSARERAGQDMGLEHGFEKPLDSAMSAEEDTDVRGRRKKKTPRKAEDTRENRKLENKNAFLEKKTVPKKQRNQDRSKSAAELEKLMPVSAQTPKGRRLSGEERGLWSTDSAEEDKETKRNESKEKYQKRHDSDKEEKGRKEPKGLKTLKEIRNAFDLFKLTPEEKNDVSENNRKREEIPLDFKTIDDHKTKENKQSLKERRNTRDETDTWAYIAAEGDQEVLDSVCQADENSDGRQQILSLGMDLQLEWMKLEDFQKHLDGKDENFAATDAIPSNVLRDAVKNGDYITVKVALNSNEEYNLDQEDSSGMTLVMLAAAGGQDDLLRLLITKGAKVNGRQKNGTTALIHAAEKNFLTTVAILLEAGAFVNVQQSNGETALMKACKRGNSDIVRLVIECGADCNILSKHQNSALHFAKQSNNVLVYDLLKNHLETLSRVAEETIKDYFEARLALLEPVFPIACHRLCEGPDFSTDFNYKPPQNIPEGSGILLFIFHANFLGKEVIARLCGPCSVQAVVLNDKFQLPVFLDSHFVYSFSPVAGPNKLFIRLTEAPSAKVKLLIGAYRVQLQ
Flap endonuclease 1 (Homo sapiens), sequence (P39748 whole entry, looked up): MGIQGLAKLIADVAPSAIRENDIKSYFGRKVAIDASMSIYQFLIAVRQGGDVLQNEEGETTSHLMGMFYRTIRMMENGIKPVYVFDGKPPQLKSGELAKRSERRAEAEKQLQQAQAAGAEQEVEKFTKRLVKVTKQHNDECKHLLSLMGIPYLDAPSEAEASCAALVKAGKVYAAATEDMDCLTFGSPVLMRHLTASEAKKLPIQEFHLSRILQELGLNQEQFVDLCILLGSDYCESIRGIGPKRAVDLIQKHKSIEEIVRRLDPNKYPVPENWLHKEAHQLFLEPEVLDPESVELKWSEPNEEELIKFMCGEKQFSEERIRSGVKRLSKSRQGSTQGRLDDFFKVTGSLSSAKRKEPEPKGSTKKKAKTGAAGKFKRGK
ATP-dependent 6-phosphofructokinase (Trypanosoma brucei brucei), sequence (O15648 whole entry, looked up): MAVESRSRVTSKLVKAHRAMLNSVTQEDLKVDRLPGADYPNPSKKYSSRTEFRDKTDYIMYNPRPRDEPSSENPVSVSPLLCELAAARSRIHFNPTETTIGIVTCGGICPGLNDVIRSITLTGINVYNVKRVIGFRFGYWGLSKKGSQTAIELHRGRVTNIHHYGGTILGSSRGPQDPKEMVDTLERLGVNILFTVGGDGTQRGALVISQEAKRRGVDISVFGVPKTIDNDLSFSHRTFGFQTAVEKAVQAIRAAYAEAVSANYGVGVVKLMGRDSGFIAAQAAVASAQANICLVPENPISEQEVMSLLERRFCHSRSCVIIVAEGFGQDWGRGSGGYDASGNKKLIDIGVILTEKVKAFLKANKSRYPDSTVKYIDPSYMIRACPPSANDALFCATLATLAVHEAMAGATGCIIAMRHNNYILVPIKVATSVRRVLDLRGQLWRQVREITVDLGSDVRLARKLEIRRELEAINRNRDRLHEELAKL
Chromobox protein homolog 1 (Homo sapiens), sequence (P83916 whole entry, looked up): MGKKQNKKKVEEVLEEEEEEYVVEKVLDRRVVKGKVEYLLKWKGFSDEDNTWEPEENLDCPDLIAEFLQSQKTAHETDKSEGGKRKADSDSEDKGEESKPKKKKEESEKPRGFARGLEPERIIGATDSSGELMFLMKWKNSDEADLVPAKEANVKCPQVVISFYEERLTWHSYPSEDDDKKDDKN
Thioredoxin reductase 1, cytoplasmic (Rattus norvegicus), sequence (O89049 whole entry, looked up): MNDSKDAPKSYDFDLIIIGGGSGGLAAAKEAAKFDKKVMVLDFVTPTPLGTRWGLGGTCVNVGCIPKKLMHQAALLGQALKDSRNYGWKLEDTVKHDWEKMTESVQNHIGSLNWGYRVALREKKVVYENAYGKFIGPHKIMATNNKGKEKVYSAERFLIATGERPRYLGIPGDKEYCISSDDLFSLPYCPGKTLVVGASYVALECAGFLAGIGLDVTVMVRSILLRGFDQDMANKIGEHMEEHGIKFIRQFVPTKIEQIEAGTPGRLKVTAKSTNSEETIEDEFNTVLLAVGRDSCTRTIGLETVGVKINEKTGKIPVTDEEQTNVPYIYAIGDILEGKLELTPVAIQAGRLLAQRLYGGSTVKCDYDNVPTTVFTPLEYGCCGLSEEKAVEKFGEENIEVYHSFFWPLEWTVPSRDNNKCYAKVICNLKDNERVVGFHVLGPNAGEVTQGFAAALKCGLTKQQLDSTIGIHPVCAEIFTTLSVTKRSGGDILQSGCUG

For the compound `Cn1ccnc1`, the result in assay [1], in [4] and in assay [8] was inactive. The Potency entry in assay [2], in [3], in assay [5], in [6] and in [7] was “inactive” in each case.
With `CCCc1c(OCCCOc2ccc(OCC(=O)O)cc2)ccc(C(C)=O)c1O`, the call in assay [1], in assay [4] and in assay [8] was inactive. The Potency result in [2], in [3], in assay [9], in assay [6] and in assay [7] was “inactive” in each case.
As for `CN(C)S(=O)(=O)c1ccc2c(c1)/C(=C/c1cc3c([nH]1)CCCC3)C(=O)N2`, the compound was called inactive in assay [1], in assay [4] and in assay [8]. Besides, the Potency result in assay [2] and in [10] was “inactive” in each case. Moreover, the Potency is 3.7 µM (active) in [3]; 17.8 µM (active) and inactive in [6].
With `N[C@H](C(=O)O)[C@H](O)C(=O)O`, the call in [1], in assay [4] and in assay [8] was inactive. Also, the Potency entry in [2], in [3], in assay [5], in assay [10], in assay [6] and in [7] was “inactive” each time.
Take `COc1cc(/C=C(\C#N)C(=O)c2ccc(O)c(O)c2)cc(I)c1O`: the call in [1], in assay [4] and in [8] was inactive. For the same compound, the Potency in [2] was 6.01 µM (active); in assay [6] it was 8.91 µM (active) and 8.44 µM (active); in assay [7] it was 10 µM (active). Besides, the Potency entry in [3] and in assay [9] was “inactive” in each case.
Consider `CCCCOC(=O)NS(=O)(=O)c1sc(CC(C)C)cc1-c1ccc(Cn2c(CC)nc3c(C)cc(C)nc32)cc1`, for which the compound was called inactive in assay [1] and in assay [8]. For the same compound, the Potency result in [2], in assay [3], in [6] and in assay [7] was “inactive” throughout.
With `CC(N)=NCCCC[C@@H](N)C(=O)O`, the call in assay [1], in [4] and in [8] was inactive. Besides, the Potency entry in [2], in [3], in assay [5], in [10], in assay [6] and in assay [7] was “inactive” in each case.
As for `CN1CCC2(CCN3CCc4c(oc5ccccc45)C3C2)N(C)C1=O` (stereo not given), the result in assay [1], in assay [4] and in [8] was inactive. Moreover, the Potency result in assay [2], in [3], in assay [5], in [6] and in assay [7] was “inactive” each time.
Turning to `N[C@H](C(=O)O)c1cc(O)cc(O)c1`, the outcome in assay [1], in assay [4] and in assay [8] was inactive. In addition, the Potency result in assay [2], in assay [9], in [5], in assay [10], in assay [6] and in [7] was “inactive” in each case.
Turning to `OC[C@H]1O[C@@H](n2cnc3cncnc32)[C@H](O)[C@@H]1O`, the call in assay [1], in assay [4] and in assay [8] was inactive. The Potency result in assay [2], in [5], in assay [10], in assay [6] and in assay [7] was “inactive” each time. Moreover, the Potency in assay [3] is 3.29 µM (active).
On to `COc1ccccc1N1CCN(CCCCN2C(=O)c3ccccc3C2=O)CC1`, for which the call in assay [1], in assay [4] and in assay [8] was inactive. Also, the Potency result in assay [2], in assay [3], in assay [5], in [6] and in [7] was “inactive” each time.
As for `CC(=O)NNC(=O)N1Cc2ccccc2Oc2ccc(Cl)cc21`, the call in [1], in [4] and in [8] was inactive. The Potency entry in assay [2], in assay [3], in assay [5], in [10], in [6] and in assay [7] was “inactive” in each case.
`Cc1nc(N=Nc2cc(S(=O)(=O)O)c3cc([N+](=O)[O-])cc(S(=O)(=O)O)c3c2)c(COP(=O)(O)O)c(C=O)c1O`: the compound was called inactive in [1], in [4] and in assay [8]. The Potency in [2] is 7.57 µM (active); in assay [10] it was 23.8 µM (active); in [6], 10 µM (active); in assay [7], 28.2 µM (active). Besides, the Potency result in assay [3] was “inactive”.
Turning to `CCCCOc1cc(CC2CNC(=O)N2)ccc1OC` (stereo not given), the result in assay [1], in assay [4] and in assay [8] was inactive. Besides, the Potency entry in assay [2], in [9], in assay [5], in assay [10], in assay [6] and in assay [7] was “inactive” in each case.
Turning to `N[C@H](C(=O)O)[C@H]1C[C@@H]1C(=O)O`, the compound was called inactive in assay [1], in assay [4] and in [8]. Besides, the Potency result in assay [2], in assay [3], in assay [5], in [10], in assay [6] and in assay [7] was “inactive” throughout.
As to `CN(C)CCC(c1ccc(Br)cc1)c1ccccn1` (stereo not given), the compound was called inactive in assay [1], in [4] and in assay [8]. Moreover, the Potency result in assay [2], in assay [9], in assay [5], in assay [10], in assay [6] and in assay [7] was “inactive” throughout.
In the case of `COc1cc2c(CCNC(C)=O)c[nH]c2cc1O`, the result in assay [1], in assay [4] and in [8] was inactive. In addition, the Potency result in assay [2], in assay [9], in assay [5], in [10], in [6] and in assay [7] was “inactive” each time.
Take `CN1C2CCC1CC(OC(c1ccccc1)c1ccccc1)C2` (stereo not given): the compound was classed as inactive in assay [1], in assay [4] and in assay [8]. The Potency entry in assay [2], in [5], in [6] and in assay [7] was “inactive” each time. Besides, the Potency in assay [3] was 8.28 µM (active).
Consider `CSC(=N)N`, for which the compound was called inactive in assay [1], in assay [4] and in [8]. The Potency result in assay [2], in assay [3], in [5], in assay [10], in assay [6] and in assay [7] was “inactive” throughout.
Take `NC/C=C\C(=O)O`: the result in [1] and in assay [4] was inactive. In addition, the Potency result in [2], in assay [3], in assay [9], in [6] and in [7] was “inactive” in each case.
For `CC1C(=O)N(C)C(=O)c2nc[nH]c21` (stereo not given), the result in assay [1], in [4] and in assay [8] was inactive. The Potency entry in assay [2], in assay [9], in assay [5], in assay [10], in assay [6] and in assay [7] was “inactive” throughout.
With `OC[C@H]1NC[C@@H](O)[C@@H]1O`, the outcome in [1], in assay [4] and in assay [8] was inactive. Moreover, the Potency result in assay [2], in assay [9], in assay [5], in [10], in [6] and in [7] was “inactive” each time.
For the compound `O=c1[nH]c2ccccc2c2ccccc12`, the compound was classed as inactive in assay [1] and in assay [4]. Further, the Potency entry in assay [2], in assay [9], in [5], in assay [10], in assay [6] and in assay [7] was “inactive” in each case.
As for `O=C(OCCN1CCOCC1)C1(c2ccccc2)CCCCC1`, the compound was called inactive in assay [1], in [4] and in assay [8]. The Potency entry in [2], in assay [3], in assay [5], in assay [6] and in assay [7] was “inactive” throughout.
On to `NC1C=CC=C(C(=O)O)C1` (stereo not given), for which the compound was classed as inactive in assay [1], in [4] and in assay [8]. Besides, the Potency entry in assay [2], in assay [3], in assay [5], in [10], in assay [6] and in assay [7] was “inactive” in each case.
Take `Cc1ccc2c(c1)C(N1CCN(C)CC1)=Nc1cccnc1N2`: the outcome in assay [1] and in [4] was inactive. Further, the Potency result in assay [2], in [3], in [5], in assay [10] and in [6] was “inactive” each time.
For the compound `C=CC1(C)CC(=O)C2(O)C(C)(O1)C(OC(C)=O)C(O)C1C(C)(C)CCC(O)C12C` (stereo not given), the call in [1], in [4] and in assay [8] was inactive. Further, the Potency entry in assay [2], in assay [3], in assay [5], in assay [10], in assay [6] and in assay [7] was “inactive” throughout.
